Molecules are shown by their SMILES. Results filed as inconclusive are left out. Activity calls are given as the source filed them. How the source made its calls, unless noted: active means hit-call score of the fitted dose curve at least 0.9, where 1 is the maximum; inconclusive means response in the unintended direction; inactive means score below 0.9.

Here are results for twelve compounds from PubChem BioAssay (EPA / NIEHS).

Experiment [1] has as its target human Peroxisome Proliferator-activated Receptor delta (PPARd), PPARD (gene 5467) (UniProt Q03181). Briefly: ATG_PPARd_TRANS: Attagene TRANS-FACTORIAL HepG2 Assay for human Peroxisome Proliferator-activated Receptor delta (PPARd) (AID 2283002). Summed up:
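HepG2 cells transiently transfected with GAL4-UAS multiplexed reporter units driven by exogenous chimeric NR-GAL4 proteins; 24 h compound exposure. Reporter mRNA measured by RT-PCR, 6-FAM primer extension, HpaI digestion and capillary electrophoresis; gain of signal fitted relative to DMSO.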

Experiment [2] concerns the target Nuclear receptor subfamily 1 group I member 2 (Homo sapiens) (UniProt O75469). Nature of the experiment: ATG_PXR_TRANS: Attagene TRANS-FACTORIAL HepG2 Assay for human Pregnane X Receptor (PXR) (AID 2283008). Summed up: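 HepG2 transfected (FuGene 6) with GAL4-UAS reporter units + PXR-Gal4 chimera; dosed 24 h. Total RNA → oligo(dT) RT → PCR → 6-FAM primer extension → HpaI cut → CE. Gain-of-signal vs DMSO.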

Experiment [3] has as its target human RAR-related Orphan Receptor beta (RORb), RORB (gene 6096) (UniProt Q92753). Nature of the experiment: ATG_RORb_TRANS: Attagene TRANS-FACTORIAL HepG2 Assay for human RAR-related Orphan Receptor beta (RORb) (AID 2283010). A digest of the protocol:
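Multiplexed transcription-factor reporter assay: HepG2 cells transiently carrying NR-Gal4/GAL4-UAS constructs, 24 h treatment, mRNA quantified by RT-PCR plus capillary electrophoresis fluorescence; activity scored as induction over DMSO.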

The target of experiment [4] is Retinoic acid receptor RXR-alpha (Homo sapiens) (UniProt P19793). Briefly: ATG_RXRa_TRANS: Attagene TRANS-FACTORIAL HepG2 Assay for human Retinoid X Receptor alpha (RXRa) (AID 2283012). A digest of the protocol:
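Chimeric NR-GAL4 trans-activation in HepG2, 24 h treatment; reporter transcripts quantified by fluorescence on capillary electrophoresis, analysed for upward change from DMSO.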

Read-out in experiment [5]: Intercellular Adhesion Molecule 1 (ICAM1), ICAM1 (gene 3383)
Briefly: BSK_3C_ICAM1: BioMAP Diversity Plus: 3C Assay for Intercellular Adhesion Molecule 1 (ICAM1) Biomarker Activity (AID 2283003; active means hit-call score of the fitted dose curve at least 0.9, where 1 is the maximum; inactive means score below 0.9). The note with it: primary human endothelial cells (HUVEC); actives raise or lower the signal. A digest of the protocol: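 Using DMSO as baseline, bidirectional curve fitting was applied to ICAM-1 ELISA signals from HUVEC in the 3C system, measured 24 h after compound addition.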

Experiment [6] can be described thus: BSK_3C_Proliferation: Cell Proliferation Assessment in the BioMAP Diversity Plus: 3C Assay (AID 2283006; active means hit-call score of the fitted dose curve at least 0.9, where 1 is the maximum; inactive means score below 0.9). The following applies: primary human endothelial cells (HUVEC). Summed up:
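Measured here: sulforhodamine B (0.1%) staining of TCA-fixed sub-confluent umbilical vein endothelial cultures 48 h post-dosing, absorbance 560 nm. DMSO served as negative control and baseline; both signal gain and loss were modelled.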

Experiment [7] concerns the target Peroxisome proliferator-activated receptor gamma (Homo sapiens) (UniProt P37231). Nature of the experiment: ATG_PPARg_TRANS: Attagene TRANS-FACTORIAL HepG2 Assay for human Peroxisome Proliferator-activated Receptor-gamma (PPARg) (AID 2283007). A digest of the protocol: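 HepG2 cells transiently transfected with multiplexed GAL4-UAS reporter units and exogenous chimeric NR-Gal4 proteins; reporter mRNA quantified after 24 h compound exposure by RT-PCR, fluorescent labelling, HpaI digestion and capillary electrophoresis; gain-of-signal fitted versus DMSO baseline.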

Experiment [8] addresses human Thyroid Receptor alpha (THRa1), THRA (gene 7067) (UniProt P10827). Nature of the experiment: ATG_THRa1_TRANS: Attagene TRANS-FACTORIAL HepG2 Assay for human Thyroid Receptor alpha (THRa1) (AID 2283014). Summed up:
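Measured here is mRNA from a GAL4-UAS reporter in transfected HepG2 cells carrying a Gal4-fused receptor, 24 h post-dose. DMSO served as negative control and baseline.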

Read-out in experiment [9]: E-selectin (Homo sapiens) (UniProt P16581)
Nature of the experiment: BSK_3C_Eselectin: BioMAP Diversity Plus: 3C Assay for Eselectin Biomarker Activity (AID 2283015; active means hit-call score of the fitted dose curve at least 0.9, where 1 is the maximum; inactive means score below 0.9;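 further: cell surface E-selectin protein quantified by ELISA 24 h after dosing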). The following applies: primary human endothelial cells (HUVEC); actives raise or lower the signal. Summed up:
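Endpoint derived by bidirectional fitting against DMSO vehicle; signal is ELISA-detected E-selectin from primary HUVEC at 24 h post-dosing, with parallel SRB staining (0.1% SRB, 560 nm) flagging cytotoxicity.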

Read-out in experiment [10]: Interleukin-1 alpha (IL1a), IL1A (gene 3552)
Nature of the experiment: BSK_BE3C_IL1a: BioMAP Diversity Plus: BE3C Assay for Interleukin-1 alpha (IL1a) Biomarker Activity (AID 2283016; active means hit-call score of the fitted dose curve at least 0.9, where 1 is the maximum; inactive means score below 0.9). The following applies: primary human bronchial epithelial cells; actives raise or lower the signal. A digest of the protocol: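 Measured in human lung primary bronchial epithelial cells: IL-1a by ELISA at 24 h after dosing, with bidirectional fitting against DMSO.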

Read-out in experiment [11]: Monocyte Chemoattractant Protein-1 (MCP1), CCL2 (gene 6347)
Briefly: BSK_3C_MCP1: BioMAP Diversity Plus: 3C Assay for Monocyte Chemoattractant Protein-1 (MCP1) Biomarker Activity (AID 2283017; active means hit-call score of the fitted dose curve at least 0.9, where 1 is the maximum; inactive means score below 0.9). The note with it: primary human endothelial cells (HUVEC); actives raise or lower the signal. Summed up:
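Using human vascular primary endothelium, researchers measured MCP-1 by ELISA 24 h after treatment, with DMSO serving as negative control for bidirectional fitting.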

Read-out in experiment [12]: Monocyte Chemoattractant Protein-1 (MCP1), CCL2 (gene 6347)
Briefly: BSK_4H_MCP1: BioMAP Diversity Plus: 4H Assay for Monocyte Chemoattractant Protein-1 (MCP1) Biomarker Activity (AID 2283018; active means hit-call score of the fitted dose curve at least 0.9, where 1 is the maximum; inactive means score below 0.9). The note with it: primary human endothelial cells (HUVEC); actives raise or lower the signal. Summed up:
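Primary human umbilical vein endothelium is exposed to chemical for 24 h before MCP-1 is assayed by ELISA. Concentration-response fitted bidirectionally relative to DMSO.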

Read-out in experiment [13]: Human Leukocyte Antigen - DR isotype (HLADR), HLA-DRA (gene 3122)
Briefly: BSK_3C_HLADR: BioMAP Diversity Plus: 3C Assay for Human Leukocyte Antigen - DR isotype (HLADR) Biomarker Activity (AID 2283019; active means hit-call score of the fitted dose curve at least 0.9, where 1 is the maximum; inactive means score below 0.9;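 further: ELISA of cell-surface HLA-DR on HUVEC 24 h after dosing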). The following applies: primary human endothelial cells (HUVEC); actives raise or lower the signal. A digest of the protocol:
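Compound added to primary HUVEC cultures, 24 h incubation, then HLA-DR determined by ELISA; endpoint derived by bidirectional fitting relative to DMSO negative control.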

Read-out in experiment [14]: Interleukin-8 (IL8), CXCL8 (gene 3576)
Briefly: BSK_3C_IL8: BioMAP Diversity Plus: 3C Assay for Interleukin-8 (IL8) Biomarker Activity (AID 2283020; active means hit-call score of the fitted dose curve at least 0.9, where 1 is the maximum; inactive means score below 0.9). The following applies: primary human endothelial cells (HUVEC); actives raise or lower the signal. Summed up: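 Using DMSO-treated wells as the baseline, bidirectional curve fitting was applied to ELISA-measured IL-8 from human umbilical vein endothelial cultures sampled 24 h after compound addition.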

For experiment [15], the target named is human RAR-related Orphan Receptor gamma (RORg), RORC (gene 6097) (UniProt P51449). Briefly: ATG_RORg_TRANS: Attagene TRANS-FACTORIAL HepG2 Assay for human RAR-related Orphan Receptor gamma (RORg) (AID 2283011). A digest of the protocol:
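Chimeric RORg-Gal4 transactivation in transfected HepG2; 24 h exposure; RT-PCR/capillary electrophoresis readout of reporter mRNA, DMSO baseline.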

Experiment [16] has as its target human Retinoid X Receptor beta (RXRb), RXRB (gene 6257) (UniProt P28702). Nature of the experiment: ATG_RXRb_TRANS: Attagene TRANS-FACTORIAL HepG2 Assay for human Retinoid X Receptor beta (RXRb) (AID 2283013). Summed up:
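After a 24 h incubation with test chemical, transfected HepG2 cells carrying NR-Gal4 fusions and GAL4-UAS reporter transcription units yield RNA whose reporter cDNA is FAM-labelled, HpaI-cut and sized by capillary electrophoresis; increases over DMSO are scored.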

Experiment [17] has as its target human Retinoic Acid Receptor gamma (RARg), RARG (gene 5916) (UniProt P13631). Briefly: ATG_RARg_TRANS: Attagene TRANS-FACTORIAL HepG2 Assay for human Retinoic Acid Receptor gamma (RARg) (AID 2283009). A digest of the protocol: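 Gain-of-signal relative to DMSO is reported from fluorescent capillary electrophoresis of RT-PCR reporter products. These came from HepG2 cells expressing transfected RARg-GAL4 chimeras with UAS reporters, harvested 24 h after dosing.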

Chain of E-selectin (Homo sapiens) (P16581 whole entry, looked up): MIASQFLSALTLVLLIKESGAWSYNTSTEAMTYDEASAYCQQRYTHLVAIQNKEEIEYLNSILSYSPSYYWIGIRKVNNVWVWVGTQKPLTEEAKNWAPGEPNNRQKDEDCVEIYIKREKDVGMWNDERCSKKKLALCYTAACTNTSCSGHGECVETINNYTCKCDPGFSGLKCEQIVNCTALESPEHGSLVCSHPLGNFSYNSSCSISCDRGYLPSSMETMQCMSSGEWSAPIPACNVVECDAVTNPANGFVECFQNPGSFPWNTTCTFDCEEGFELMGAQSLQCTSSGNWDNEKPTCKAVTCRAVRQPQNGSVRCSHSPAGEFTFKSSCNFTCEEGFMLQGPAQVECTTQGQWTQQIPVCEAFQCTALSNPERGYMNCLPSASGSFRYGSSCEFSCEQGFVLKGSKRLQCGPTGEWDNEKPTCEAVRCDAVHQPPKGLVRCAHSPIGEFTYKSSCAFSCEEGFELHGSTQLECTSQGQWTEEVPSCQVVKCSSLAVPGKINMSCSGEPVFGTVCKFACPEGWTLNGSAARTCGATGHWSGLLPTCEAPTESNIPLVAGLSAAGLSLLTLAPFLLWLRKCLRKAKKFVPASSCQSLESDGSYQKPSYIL
Chain of human RAR-related Orphan Receptor gamma (RORg), RORC (gene 6097) (P51449 whole entry, looked up, the tested form may be a part): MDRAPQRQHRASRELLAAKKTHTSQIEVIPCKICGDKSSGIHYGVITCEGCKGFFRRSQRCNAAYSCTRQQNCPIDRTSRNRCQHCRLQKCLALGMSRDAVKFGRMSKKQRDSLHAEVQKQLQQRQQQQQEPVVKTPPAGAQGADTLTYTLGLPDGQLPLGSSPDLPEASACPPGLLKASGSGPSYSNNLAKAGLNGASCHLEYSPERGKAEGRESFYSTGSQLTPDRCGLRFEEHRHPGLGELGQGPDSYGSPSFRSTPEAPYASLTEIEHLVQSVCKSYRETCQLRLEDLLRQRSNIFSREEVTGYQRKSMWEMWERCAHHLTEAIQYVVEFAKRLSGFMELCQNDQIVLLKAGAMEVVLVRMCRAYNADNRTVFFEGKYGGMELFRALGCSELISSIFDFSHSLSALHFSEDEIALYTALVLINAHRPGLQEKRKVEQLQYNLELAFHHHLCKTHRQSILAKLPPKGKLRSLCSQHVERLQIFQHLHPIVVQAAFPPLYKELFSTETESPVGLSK
Chain of human Peroxisome Proliferator-activated Receptor delta (PPARd), PPARD (gene 5467) (Q03181 whole entry, looked up, the tested form may be a part): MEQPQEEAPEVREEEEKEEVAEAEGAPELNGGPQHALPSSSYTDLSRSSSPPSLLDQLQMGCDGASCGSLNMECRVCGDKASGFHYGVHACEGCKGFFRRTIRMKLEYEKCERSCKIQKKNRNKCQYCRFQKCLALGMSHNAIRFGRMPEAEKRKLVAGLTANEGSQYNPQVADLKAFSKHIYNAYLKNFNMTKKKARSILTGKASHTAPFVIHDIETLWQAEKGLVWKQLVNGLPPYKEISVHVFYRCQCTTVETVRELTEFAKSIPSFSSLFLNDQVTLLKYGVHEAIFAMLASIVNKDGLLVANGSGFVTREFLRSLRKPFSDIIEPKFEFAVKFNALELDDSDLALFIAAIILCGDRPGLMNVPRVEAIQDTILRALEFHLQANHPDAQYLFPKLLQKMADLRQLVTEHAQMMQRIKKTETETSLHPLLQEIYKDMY
Chain of Retinoic acid receptor RXR-alpha (Homo sapiens) (P19793 whole entry, looked up, the tested form may be a part): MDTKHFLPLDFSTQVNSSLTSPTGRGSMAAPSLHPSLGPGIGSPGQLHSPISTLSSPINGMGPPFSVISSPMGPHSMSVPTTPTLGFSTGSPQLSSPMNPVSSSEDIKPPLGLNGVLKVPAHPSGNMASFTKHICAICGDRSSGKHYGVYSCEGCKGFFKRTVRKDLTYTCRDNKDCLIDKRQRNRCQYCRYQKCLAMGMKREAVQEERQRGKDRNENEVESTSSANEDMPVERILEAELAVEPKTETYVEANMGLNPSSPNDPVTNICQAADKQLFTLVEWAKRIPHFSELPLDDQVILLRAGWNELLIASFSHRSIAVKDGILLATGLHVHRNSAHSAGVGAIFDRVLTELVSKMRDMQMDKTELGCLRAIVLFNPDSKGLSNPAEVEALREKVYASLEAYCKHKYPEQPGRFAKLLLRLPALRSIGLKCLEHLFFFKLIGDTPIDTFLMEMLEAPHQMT
Chain of Nuclear receptor subfamily 1 group I member 2 (Homo sapiens) (O75469 whole entry, looked up, the tested form may be a part): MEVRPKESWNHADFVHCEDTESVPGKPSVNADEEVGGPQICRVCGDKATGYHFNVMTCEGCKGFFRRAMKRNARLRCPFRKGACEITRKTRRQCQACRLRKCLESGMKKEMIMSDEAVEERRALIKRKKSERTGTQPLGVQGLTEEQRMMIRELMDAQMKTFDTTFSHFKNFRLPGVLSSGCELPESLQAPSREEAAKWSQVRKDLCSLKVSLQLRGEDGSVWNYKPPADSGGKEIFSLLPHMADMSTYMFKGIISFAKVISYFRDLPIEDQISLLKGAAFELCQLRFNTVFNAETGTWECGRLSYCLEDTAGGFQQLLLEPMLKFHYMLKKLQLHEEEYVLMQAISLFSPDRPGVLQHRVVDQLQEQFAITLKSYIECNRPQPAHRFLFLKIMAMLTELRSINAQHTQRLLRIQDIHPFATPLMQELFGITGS
Chain of human RAR-related Orphan Receptor beta (RORb), RORB (gene 6096) (Q92753 whole entry, looked up, the tested form may be a part): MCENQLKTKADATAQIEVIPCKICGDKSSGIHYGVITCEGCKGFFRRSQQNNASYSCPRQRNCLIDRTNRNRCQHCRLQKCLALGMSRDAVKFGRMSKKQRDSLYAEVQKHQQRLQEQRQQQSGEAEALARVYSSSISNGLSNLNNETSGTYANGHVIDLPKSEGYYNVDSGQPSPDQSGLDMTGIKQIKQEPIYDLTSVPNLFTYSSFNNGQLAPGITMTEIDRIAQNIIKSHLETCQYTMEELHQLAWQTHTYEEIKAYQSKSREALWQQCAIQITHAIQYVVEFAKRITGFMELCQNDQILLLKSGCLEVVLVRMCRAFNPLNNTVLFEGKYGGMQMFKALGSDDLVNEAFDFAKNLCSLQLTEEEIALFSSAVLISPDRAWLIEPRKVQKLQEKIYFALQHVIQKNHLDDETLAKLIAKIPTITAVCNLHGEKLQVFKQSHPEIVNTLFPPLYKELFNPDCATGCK
Chain of human Retinoid X Receptor beta (RXRb), RXRB (gene 6257) (P28702 whole entry, looked up, the tested form may be a part): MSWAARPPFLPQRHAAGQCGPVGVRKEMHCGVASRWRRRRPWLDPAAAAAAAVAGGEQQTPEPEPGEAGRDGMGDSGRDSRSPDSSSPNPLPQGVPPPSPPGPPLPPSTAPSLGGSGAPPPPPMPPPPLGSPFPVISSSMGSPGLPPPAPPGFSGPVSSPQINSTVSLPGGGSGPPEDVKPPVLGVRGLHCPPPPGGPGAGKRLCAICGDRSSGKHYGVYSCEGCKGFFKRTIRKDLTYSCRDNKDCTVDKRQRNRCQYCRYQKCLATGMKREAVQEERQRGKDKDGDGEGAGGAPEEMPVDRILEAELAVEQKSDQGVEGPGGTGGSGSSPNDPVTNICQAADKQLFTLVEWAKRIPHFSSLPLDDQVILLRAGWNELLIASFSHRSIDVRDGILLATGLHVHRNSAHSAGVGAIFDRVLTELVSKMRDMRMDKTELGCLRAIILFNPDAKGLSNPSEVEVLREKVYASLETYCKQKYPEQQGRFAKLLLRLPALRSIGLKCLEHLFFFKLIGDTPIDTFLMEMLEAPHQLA
Chain of human Thyroid Receptor alpha (THRa1), THRA (gene 7067) (P10827 whole entry, looked up, the tested form may be a part): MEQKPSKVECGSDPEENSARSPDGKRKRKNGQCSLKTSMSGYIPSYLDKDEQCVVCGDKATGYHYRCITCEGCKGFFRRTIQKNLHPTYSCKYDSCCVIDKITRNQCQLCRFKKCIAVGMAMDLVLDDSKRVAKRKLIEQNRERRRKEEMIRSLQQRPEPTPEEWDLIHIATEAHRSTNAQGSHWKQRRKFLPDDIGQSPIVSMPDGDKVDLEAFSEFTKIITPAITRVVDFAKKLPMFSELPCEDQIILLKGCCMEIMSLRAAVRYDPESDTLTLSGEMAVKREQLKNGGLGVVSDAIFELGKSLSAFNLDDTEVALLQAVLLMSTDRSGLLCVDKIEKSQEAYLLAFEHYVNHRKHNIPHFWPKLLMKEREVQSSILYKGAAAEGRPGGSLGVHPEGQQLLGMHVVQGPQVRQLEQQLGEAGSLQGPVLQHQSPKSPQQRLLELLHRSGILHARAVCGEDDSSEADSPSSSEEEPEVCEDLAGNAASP
Chain of Peroxisome proliferator-activated receptor gamma (Homo sapiens) (P37231 whole entry, looked up, the tested form may be a part): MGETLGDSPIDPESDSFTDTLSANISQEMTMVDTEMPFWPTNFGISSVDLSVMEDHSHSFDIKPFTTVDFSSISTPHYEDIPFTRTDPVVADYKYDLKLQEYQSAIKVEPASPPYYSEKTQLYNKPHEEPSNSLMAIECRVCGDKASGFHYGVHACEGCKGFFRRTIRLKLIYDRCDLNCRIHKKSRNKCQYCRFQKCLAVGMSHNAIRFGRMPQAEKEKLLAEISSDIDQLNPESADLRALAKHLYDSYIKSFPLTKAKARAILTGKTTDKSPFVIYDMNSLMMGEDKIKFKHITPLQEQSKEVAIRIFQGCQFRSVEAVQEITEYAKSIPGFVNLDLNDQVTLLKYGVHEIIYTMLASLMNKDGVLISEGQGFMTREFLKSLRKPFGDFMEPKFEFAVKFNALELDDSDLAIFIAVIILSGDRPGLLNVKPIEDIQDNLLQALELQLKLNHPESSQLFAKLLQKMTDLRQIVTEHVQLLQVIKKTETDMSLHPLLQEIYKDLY
Chain of human Retinoic Acid Receptor gamma (RARg), RARG (gene 5916) (P13631 whole entry, looked up, the tested form may be a part): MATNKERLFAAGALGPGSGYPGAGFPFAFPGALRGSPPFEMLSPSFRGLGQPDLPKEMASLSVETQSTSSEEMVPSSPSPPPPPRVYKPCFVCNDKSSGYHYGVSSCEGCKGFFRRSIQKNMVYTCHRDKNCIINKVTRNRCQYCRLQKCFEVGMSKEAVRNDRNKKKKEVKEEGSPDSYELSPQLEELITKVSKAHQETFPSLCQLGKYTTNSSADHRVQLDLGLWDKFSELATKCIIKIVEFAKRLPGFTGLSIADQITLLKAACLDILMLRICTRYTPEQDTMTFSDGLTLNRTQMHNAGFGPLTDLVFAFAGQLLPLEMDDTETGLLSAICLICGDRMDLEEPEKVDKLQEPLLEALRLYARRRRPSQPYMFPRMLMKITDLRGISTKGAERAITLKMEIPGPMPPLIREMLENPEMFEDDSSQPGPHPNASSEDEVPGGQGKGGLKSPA

Consider `CCC(C)(O)CCC=C(C)C` (stereo not drawn), for which the outcome in [1], in experiment [2], in experiment [3] and in [4] was inactive.

Consider `OCCN1CCNCC1`, for which the outcome in [1] and in experiment [3] was inactive.

As to `CC(C)Oc1ccccc1O`, the outcome in experiment [5], in [6], in experiment [7], in experiment [3], in experiment [4] and in experiment [8] was inactive. In addition, the outcome in [9], in experiment [10], in experiment [11], in experiment [12], in experiment [13] and in [14] was inactive. For the same compound, the AC50 in experiment [2] is 27.4 µM (active).

On to `COC(C(=O)O)c1ccccc1` (stereo not drawn), for which the compound was classed as inactive in [1], in experiment [7] and in experiment [2]. Also, in experiment [8], the AC50 was 62.9 µM (active).

Take `OCCCCCO`: the call in [1], in experiment [7], in experiment [2] and in [8] was inactive.

With `CC1=CC(=O)NS(=O)(=O)O1`, the call in experiment [1], in [15], in experiment [16] and in [8] was inactive.

As to `CC(CC(C)(C)C)CC(C)(C)CC(C)(C)C` (stereo not drawn), the result in [1], in [7], in experiment [3], in experiment [15], in experiment [4] and in experiment [16] was inactive. In experiment [8], the compound was called inactive.

On to `CN(C)C(=N)N=C(N)N`, for which the outcome in experiment [1], in experiment [2], in experiment [17], in [4] and in [8] was inactive.

Turning to `O=P(c1ccccc1)(c1ccccc1)c1ccccc1`, the outcome in experiment [5], in [6], in experiment [7], in experiment [15], in experiment [4] and in experiment [9] was inactive. Besides, the outcome in experiment [10], in experiment [11], in [12], in [13] and in [14] was inactive. Moreover, in [2], the AC50 is 0.325 µM (active).

For `COC(=O)c1ccc(C)cc1`, the result in [5], in [6], in experiment [3], in [4], in experiment [8] and in experiment [9] was inactive. Besides, the outcome in experiment [10], in [11], in experiment [12], in [13] and in experiment [14] was inactive. The values for the AC50 in experiment [2] and in experiment [16] were 9.06 µM (active) and 14.3 µM (active), respectively.

`CC(=O)O[C@H](CC(=O)[O-])C[N+](C)(C)C`: the compound was called inactive in experiment [1], in experiment [7] and in experiment [8].

Consider `Cc1cc(C2(c3cc(C)c(O)cc3C)OS(=O)(=O)c3ccccc32)c(C)cc1O`, for which the outcome in [5], in experiment [6], in [7], in experiment [4], in [16] and in experiment [9] was inactive. Also, the result in experiment [10], in [11], in experiment [12], in [13] and in experiment [14] was inactive. In experiment [2], the AC50 is 32.7 µM (active).

What is called AC50 is the concentration at which the activity in the assay is half-maximal.
